Vif-APOBEC3G blk = Vif-A3G binding inhibition. 410,000 compounds, 0.076% hits. HeLa A3G-eYFP + Vif (tagged APOBEC3G with the HIV-1 protein that degrades it), YFP fluorescence, overnight. Q9HC16. Potency, µM (highest dose often 46.1 µM), most hits filed as inhibitors; further: nearly all actives have a fitted effect of over 60% in size
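HeLa cells stably expressing Vif and C-terminally eYFP-tagged A3G, seeded overnight at 37 deg C, then exposed to compound by pintool overnight at 37 deg C. Rise in yellow fluorescence (Ex 488/Em 500-530, Acumen) marks blocked Vif-driven A3G degradation.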
PKM2 act = increases activity of human pyruvate kinase M2; purified PKM2, Kinase-Glo ATP luminescence, activation; response scale: 0% is enzyme alone, no compound; Potency, µM (titrated, usually from 57.5 µM), actives largely listed as activators; 260,000 compounds, 0.34% hits; AID 1631; further: nearly all actives have a fitted effect of over 55% in size
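Purified hPK-M2 (>95%) run at intermediate activity with 0.1 mM ADP and 0.5 mM PEP in 50 mM imidazole pH 7.2, KCl, MgCl2; 1 h room temperature. ATP formed read by Kinase-Glo luminescence; normalized to uninhibited and no-enzyme controls.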
Vif-A3F inh = Vif-A3F binding inhibition; Potency, µM (titrated, usually from 46.1 µM); AID 602313; HeLa A3F-eYFP + Vif (tagged APOBEC3F with the HIV-1 protein that degrades it), YFP fluorescence increase; 390,000 compounds, 0.2% hits; further: nearly all actives have a fitted effect of over 65% in size
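HeLa cells stably expressing A3F-eYFP plus Vif, plated and incubated overnight at 37 deg C, then exposed to compounds overnight at 37 deg C. Blocked degradation read as raised yellow fluorescence (Ex 488/Em 500-530).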
GoLoco inh red = inhibitors of human Gai1-RGS12 GoLoco interaction (red fluorophore) | P63096 | Gai1:RGS12 GoLoco peptide FP, rhodamine, 10 min | Potency, µM (highest dose often 61.6 µM), hits mostly inhibitors | 230,000 compounds, 0.44% hits; active means well fitted inhibition curve with a large enough effect, not every such curve was filed as active; inactive means no such curve, though single readings can be large or run the other way; further: nearly all actives have a fitted effect of over 30% in size
GCN5L2 inh = inhibitors of human GCN5L2 histone acetyltransferase. GCN5L2 HAT assay, ThioGlo1 CoA-SH fluorescence. Potency, µM (series often up to 58.9 µM), usual class: inhibitors. 390,000 compounds, 0.21% hits
Target sequence (Q92830 whole entry, looked up): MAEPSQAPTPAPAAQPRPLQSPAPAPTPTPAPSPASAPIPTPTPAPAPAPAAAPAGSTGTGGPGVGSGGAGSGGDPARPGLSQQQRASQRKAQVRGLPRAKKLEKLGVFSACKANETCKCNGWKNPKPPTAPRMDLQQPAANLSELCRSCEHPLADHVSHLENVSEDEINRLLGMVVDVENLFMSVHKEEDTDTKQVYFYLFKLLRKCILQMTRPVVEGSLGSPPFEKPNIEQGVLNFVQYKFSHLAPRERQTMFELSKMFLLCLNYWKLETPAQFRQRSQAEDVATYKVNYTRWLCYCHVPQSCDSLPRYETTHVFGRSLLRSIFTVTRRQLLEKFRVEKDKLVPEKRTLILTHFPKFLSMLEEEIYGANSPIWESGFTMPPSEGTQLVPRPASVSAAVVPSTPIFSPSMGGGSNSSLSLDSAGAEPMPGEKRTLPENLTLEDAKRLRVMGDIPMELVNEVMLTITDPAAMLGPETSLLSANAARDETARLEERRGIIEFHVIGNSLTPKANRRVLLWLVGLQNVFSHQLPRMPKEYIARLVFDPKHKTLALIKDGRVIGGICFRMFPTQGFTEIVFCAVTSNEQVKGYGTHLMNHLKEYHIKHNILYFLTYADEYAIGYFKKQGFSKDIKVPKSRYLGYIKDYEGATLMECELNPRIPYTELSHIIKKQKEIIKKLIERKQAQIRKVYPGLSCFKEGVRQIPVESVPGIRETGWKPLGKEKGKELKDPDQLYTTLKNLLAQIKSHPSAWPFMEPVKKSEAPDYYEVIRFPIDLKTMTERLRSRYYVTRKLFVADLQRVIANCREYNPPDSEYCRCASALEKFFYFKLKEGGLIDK
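Fluorescence readout, Ex340nm/Em540nm: ThioGlo1 (50uM final) reacts with free CoA thiol released as 20nM GCN5L2 acetylates H3(1-25) peptide (75uM) using acetyl-CoA (70uM). Compound and enzyme sat 15 min beforehand; 20 min room-temperature reaction.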
IL2 activator = activators of IL-2; IL-2 activation reporter assay, cell-based qHTS; stimulated with anti-CD3/CD4/CD28 beads; in transgenic mouse T cells; activation, % (series mostly up to about 46 µM); 360,000 compounds, 0.065% hits; AID 652025; in the data active means activation above about 50%; inconclusive means mostly about 30% to 49%
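Readout: EGFP and DsRed signals by fluorescent plate cytometry. Unstimulated transgenic mouse T cells received compound 60 min before antibody-bead stimulation, then incubated 18 h at 37 degrees C.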
Hits are given with their value; . = inactive; ? = inconclusive; / = no result shown; [ ] = another dose, or the depositor's remark. A selection: hits, their analogues and other compounds. The true share with any hit is near 0.77%. Unless noted, the call rests on the fitted dose curve; in most records, active means well fitted curve in the direction sought with a large enough effect; inconclusive means small, poorly fitted or top-dose-only effect, or another doubt; inactive means no such curve, though single readings can be large; an effect the other way counts as inactive or inconclusive.

SMILES	Vif-APOBEC3G blk	PKM2 act	Vif-A3F inh	GoLoco inh red	GCN5L2 inh	IL2 activator
O=[N+]([O-])c1ccc2c(c1)ncn2-c1ccccc1	.	.	.	.	.	.
COc1cccc(C=NNc2ccc([N+](=O)[O-])cn2)c1OC	.	/	.	/	/	.
IC(I)I	/	/	/	14µM	?	/
O=[N+]([O-])c1ccc2c(c1)ncn2CCc1ccccc1	.	7.08µM	.	/	.	.
COc1ccc(NC(=O)c2sc3nc(-c4cccnc4)ccc3c2N)cc1OC	?	.	5.6µM	.	.	94
O=C(NCCSc1c[nH]c2ccccc12)c1ccc(Br)o1	.	.	.	.	.	.
CN(C)c1ccc(-c2ccc3ncnc(-n4ccnc4)c3c2)cc1	/	/	/	.	25.1µM	/
CN(CC(=O)Nc1cccc(F)c1)C(=O)c1ccc(-c2ccc(Cl)cc2)o1	.	.	.	/	.	.
Cc1cc(C)c(S(=O)(=O)N2CCN(C(=O)CCn3nc(C)c(C)c3C)CC2)c(C)c1	.	14.1µM	.	/	.	.
Cc1cc(C)nc(NC(=O)CSc2ncccn2)n1	/	.	/	.	.	/
O=C(NCCc1csc(-c2cccnc2)n1)c1ccc(Cl)cc1	.	.	.	.	.	.
Cc1ccc(S(=O)(=O)N2CCCCC2)cc1NC(=O)Cn1cnnn1	.	14.1µM	.	.	.	.
O=C(O)c1ccccc1-c1oc2cc(O)ccc2c(=O)c1Oc1ccccc1	/	/	/	.	/	/
O=C(NC1CCCCC1)c1cccc2c1C(=O)c1ccc(N3CCCC3)cc1S2(=O)=O	.	/	.	/	.	.
CCOC(=O)N1CCN(S(=O)(=O)c2ccc(NC(C)=O)cc2)CC1	.	.[11.5 µM]	.	/	.	.
Cc1cccc(C)c1NC(=O)CSc1nc(-c2cccs2)cc(C(F)(F)F)n1	.	/	.	/	.	/
Cc1ncc2c(c1OC(=O)c1ccccc1)COC(C)(C)OC2	.	.	.	.	.[0.501 µM]	.
CCCC(=Nc1ccccc1)C1=C(O)C(C(=O)OC)C(C)(C)CC1=O (centres undefined)	.	.	.	.	.	.
Cc1ccc(CNC(=O)c2cc3c(s2)-c2ccccc2SC3)cc1	/	/	/	/	.	/
COC(=O)c1ccc(Cl)cc1NC(=O)N1CC=C(c2c[nH]c3ccccc23)CC1	?	/	22.4µM	/	.	/
COc1ccc(S(=O)(=O)Nc2ccccc2-c2nc3ccccc3[nH]c2=O)cc1	?	.	3.55µM	/	.	.
Cc1oc(=O)c(NC(=O)c2cccc(Cl)c2)cc1C(=O)c1ccccc1	?	7.08µM	.	.	.	.
Cn1c(=O)oc2cc(S(=O)(=O)Nc3ccc4c(c3)OCO4)ccc21	.	7.94µM	.	.	.	.
O=C1c2ccccc2-c2onc3c(N4CCN(C5CCCCC5)CC4)cc(NCCO)c1c23	?	/	?	/	.	/
CCOC(=O)c1c(-c2ccc(C)o2)csc1NC(=O)CSc1nnnn1-c1ccccc1	.	7.94µM	.	.	.	.
SMILES	Vif-APOBEC3G blk	PKM2 act	Vif-A3F inh	GoLoco inh red	GCN5L2 inh	IL2 activator
Oc1[nH]c2ccccc2c1N=Nc1ccccc1	?	.	25.1µM	.	.	.
CCCC(C)NC(=O)c1cccc(Oc2ccccc2)c1 (centres undefined)	.	.	.	.	.	.
C#CCSc1nc(-c2cccs2)ccc1C#N	.	.	2.8µM	.	.	.
CCCN1CCc2c(sc(NC(=O)c3ccc(S(=O)(=O)N(C)c4ccccc4)cc3)c2C(N)=O)C1	?	.	6.31µM	/	.	.
Cc1[nH]n(-c2ccccc2)c(=S)c1C=Nc1cccc([N+](=O)[O-])c1	.	.	.	12.6µM	10µM	.
Cc1cc(C)nc(N/N=C/c2cc(C)n(CC(F)(F)F)c2C)n1	.	.	.	.	.	.
CC(C)NC(=O)C1(C)Cc2c(-c3cccc(C(N)=O)c3)ccnc2O1 (centres undefined)	.	/	/	/	/	.
CCOC(=O)c1c(-c2ccc(OC)cc2)csc1/N=C/C1=C(O)CCCC1=O	22.4µM	.	22.4µM	.	.	.
O=C(O)c1ccccc1-c1c2ccc(=O)cc-2oc2cc(O)ccc12	/	/	/	0.398µM	?	/
CN1CCN(C(=O)c2cc(COc3c(F)cccc3F)on2)CC1c1ccccc1 (centres undefined)	.	17.8µM	.	.	.	.
CCOC(=O)c1cc(-c2ccccc2)sc1NC(=S)Nc1cc(C)ccn1	.	.	8.91µM	.	.	.
CCSC[C@H](NC(=O)[C@H](C)N)C(=O)N[C@@H](CC(=O)O)C(=O)N[C@H](C(=O)N[C@@H](C)C(=O)N[C@H](C(=O)N[C@@H](CSCC)C(=O)N[C@H](C(=O)N[C@H](C(=O)N[C@@H](Cc1cnc[nH]1)C(=O)N[C@@H](CCCNC(=N)N)C(=O)N[C@@H](CC(C)C)C(=O)N[C@@H](C)C(=O)NCC(=O)N[C@@H](CC(C)C)C(=O)N[C@@H](CC(C)C)C(=O)N[C@@H](CO)C(=O)N[C@@H](CCCNC(=N)N)C(=O)N[C@@H](CO)C(=O)NCC(=O)NCC(=O)N[C@H](C(=O)N[C@H](C(=O)N[C@@H](CCCCN)C(=O)N[C@@H](CC(N)=O)C(=O)N[C@@H](CC(N)=O)C(=O)N[C@@H](Cc1ccccc1)C(=O)N[C@H](C(=O)N1CCC[C@H]1C(=O)N[C@H](C(=O)N[C@@H](CC(N)=O)C(=O)N[C@H](C(=O)NCC(=O)N[C@@H](CO)C(=O)N[C@@H](CCCCN)C(=O)N[C@@H](C)C(=O)N[C@@H](Cc1ccccc1)C(N)=O)C(C)C)[C@@H](C)O)C(C)C)C(C)C)C(C)C)[C@@H](C)O)C(C)C)[C@@H](C)O)[C@@H](C)O	/	/	/	/	.	/
CCOC(=O)N1CCN(S(=O)(=O)c2ccc(C(=O)Nc3sc4c(c3C(=O)OC)CCN(C)C4)cc2)CC1	?	.	?	/	.	.
c1ccc2[nH]c(NN=C3CCCCCC3)nc2c1	.	.	22.4µM	.	.	.
Nc1c(C(=O)Nc2ccccc2Br)sc2nc(-c3cccs3)ccc12	.	/	?	/	.	/
Cc1c(C(=O)N(C)C2CC(C)(C)NC(C)(C)C2)oc2c(F)cccc12	.	.	.	/	.	.

Screening results as filed in PubChem.
